# D3 ag – qHTS of D3 Dopamine Receptor Agonist: qHTS; AID 652048, 2013; max activation, %; D3R DiscoveRx beta-arrestin cells, luminescence, 90 min; 410,000 tested, 0.58% active; in the data active means max activation above about 30%; further: 0% is about no effect
#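 Agonist mode: compounds and dopamine controls were applied to plated cells for 90 min at 37 degrees C after an overnight attachment at 1500 cells/well. Luminescent read-out followed 30 - 60 minutes at room temperature with DiscoveRx detection reagent.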
# Giardia kill – Small Molecules that selectively kill Giardia lamblia: qHTS; Giardia lamblia trophozoite viability; 340,000 tested, 0.15% active; activity change, % at 7.66 µM, hits read low; in the data active means activity change below about -80%; inconclusive means between about -30% and that limit;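 further: parasites exposed to compound for two days anaerobically before the ATP read; on the % scale 0 is the no-effect control and ±100 the full control effect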
#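 Luminescence from cellular ATP indicates surviving trophozoites (100 cells/well) following 48 hrs anaerobic compound treatment at 37 deg C; signal develops 15-30 min at room temperature.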
# DRD3 antagonist – qHTS of D3 Dopamine Receptor Antagonist: qHTS; max response, negative = inhibition, %; D3R cells, DiscoveRx beta-arrestin luminescence, antagonist mode; active compounds read low; D(3) dopamine receptor (Homo sapiens), P35462; 360,000 tested, 2.5% active; AID 652054, 2013; in the data active means max response below about -50%; inconclusive means no clear call, values can overlap the other calls; further: on the % scale 0 is the no-effect control and ±100 the full control effect
#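 Cells plated overnight at 1500 cells/well, then exposed to library compounds with dopamine controls for 90 minutes at 37 degrees C. DiscoveRx reagent added for 30–60 minutes at room temperature; luminescence read, quantitative HTS format.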
# B2AR arrestin – qHTS assay of beta-arrestin-biased ligands of beta2-adrenergic receptor | Beta-2 adrenergic receptor (Homo sapiens), P07550 | beta-arrestin recruitment to beta2AR, cell-based reporter | Potency, µM (doses to about 46.1 µM), without a hit: at the highest dose activation, usual class: activators | 330,000 tested, 0.02% active; active means well fitted activation curve with a large enough effect; inconclusive means small, poorly fitted or top-dose-only effect;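 further: potency means the concentration at half of the fitted maximal effect; 0% = DMSO controls and full agonism = EC100 isoproterenol or metaproterenol; nearly all actives have a fitted effect of over 65% in size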
# Target sequence (P07550 whole entry, looked up): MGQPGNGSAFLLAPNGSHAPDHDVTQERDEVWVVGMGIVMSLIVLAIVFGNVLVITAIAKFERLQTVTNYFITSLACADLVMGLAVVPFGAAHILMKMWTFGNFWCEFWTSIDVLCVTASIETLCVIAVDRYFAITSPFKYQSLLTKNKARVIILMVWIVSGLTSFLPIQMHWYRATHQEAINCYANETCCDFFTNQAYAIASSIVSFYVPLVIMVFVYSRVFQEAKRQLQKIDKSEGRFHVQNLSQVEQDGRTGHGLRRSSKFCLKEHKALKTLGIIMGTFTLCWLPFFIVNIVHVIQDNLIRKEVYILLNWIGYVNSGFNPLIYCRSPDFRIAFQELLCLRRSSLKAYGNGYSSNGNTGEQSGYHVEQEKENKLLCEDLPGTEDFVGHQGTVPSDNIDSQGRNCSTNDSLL
# The depositor's hits bear a star; ? = inconclusive; nt = no result shown; ! = not confirmed by another sample; [ ] = another dose, or the depositor's remark. A selection: hits, their analogues and other compounds. The true share with any hit is near 2.8%.
SMILES,D3 ag,Giardia kill,DRD3 antagonist,B2AR arrestin
Cc1c(C2=CCN(S(=O)(=O)c3cccc(Cl)c3)CC2)c2ccccc2n1CC(=O)N1CCCC1,-5,-2,nt,nt
COc1ccc(NC(=O)C(=O)NNC(=O)c2cccs2)c(OC)c1,-5,-13,-73*,0%
O=C(N/N=C/c1ccc([N+](=O)[O-])o1)c1cc(-c2cccc(Br)c2)nc2ccccc12,0,-86*,-13,0%
COc1ccc(CNc2nccs2)cc1OC,1,-2,3,6%
COc1ccc(CN2CCN(c3ccccn3)CC2)c(OC)c1C,-11,-24,-56*!,0%
CC1CCCCN1C(=O)COC(=O)c1ccc(S(C)(=O)=O)c([N+](=O)[O-])c1 (stereo unspecified),nt,-12,nt,nt
Oc1c(Br)cc(Cl)cc1C=Nc1ccc(N2CCOCC2)cc1,1,14,2,0%
CC(C)C1Cc2c(sc3c2c(=O)n(Cc2ccccc2)c2nncn32)CO1 (stereo unspecified),-12,-14,-53*,-2%
CCOC(=O)[C@H]1[C@H]2COc3ccc(OC)cc3[C@@H]2N2C(=O)c3cc(OC)c(OC)cc3NC(=O)[C@@]12C,-11,0,-61*,0%
Cc1ccc(C(=O)Nc2cccc(N(C)S(C)(=O)=O)c2)cc1S(=O)(=O)Nc1ccccc1,44*,6,91,1%
COCCNc1nc(C)cc(-c2cc(C(=O)NCc3ccccc3)on2)n1,1,8,-17,0%
CS(=O)(=O)N1CCCC(C(=O)NCCCN2CCc3ccccc3C2)C1 (stereo unspecified),-30,-15,?,0%
CC1=CC(C)[C@H](/C=N/n2c(=O)[nH]c3c([nH]c4ccc(Br)cc43)c2=O)C(C)C1 (stereo partly specified),4,-1,-67*,0%
CSc1cccc(NC(=O)N2CCN(C)CC2)c1,0,-20,10,-1%
CCCCC(=O)OCC(=O)[C@H]1[C@H](C)C[C@H]2[C@@H]3C[C@H](F)C4=CC(=O)C=C[C@]4(C)[C@@]3(F)[C@@H](O)C[C@@]21C,9,nt,nt,nt
COc1ccc([C@]23Cc4cc(C#N)ccc4[C@H](O2)c2c(cc(C)n(Cc4ccccc4)c2=O)O3)cc1,nt,nt,nt,0%[9.22 µM]
COc1ccccc1Cc1c(-c2ccc(OC)c(OC)c2)nc2ccc(C)cn12,7,nt,48,nt
O=C1CC(c2ccc(S(=O)(=O)NCc3ccccc3)cc2)CN1 (stereo unspecified),1,-24,-16,-1%
O=C(Nc1ccc(N2CCOCC2)cc1)c1ccc([N+](=O)[O-])o1,-13,-85*,?,0%
CN(C)c1ccc(NC(=S)Nc2ccc3c(c2)c(=O)n(C)n3-c2ccc(C(C)(C)C)cc2)cc1,-17,nt,-54*,nt
COc1cc(OC)cc(-c2c(-c3cccs3)c3cc(-c4ccc5[nH]ccc5c4)ccc3n2C)c1,39*,-14,17,-1%
CC(C(=O)Nc1cc(Cl)cc(Cl)c1)N1CCCC1 (stereo unspecified),-16,6,-110*,0%
O=[N+]([O-])c1ccccc1OCCCN1CCc2ccccc2C1,-21,-1,-103*,0%
COc1ccc(NC(=O)CCCN2C(=O)CCC2=O)cc1Cl,3,-4,-13,0%
O=C(Cc1c(F)cccc1Cl)NC1CCN(Cc2ccccc2)CC1,-24,-20,?,nt
SMILES,D3 ag,Giardia kill,DRD3 antagonist,B2AR arrestin
COc1ccc(F)cc1C(=O)C1CCCN(Cc2cn(C)c3ccccc23)C1 (stereo unspecified),-8,20,-92*,0%
C[C@@H]1C=C[C@](Cc2ccccc2)(C(=O)O)N1C(=O)c1ccccc1,-11,-17,0,nt
COCCNc1nc(SC)nc2sc3c(c12)CCN(C)C3,-9,46,-9,0%
CNC(=O)c1[nH]cnc1C(=O)N[C@@H](C)C(=O)OCc1ccccc1,35*,22,35,0%
O=S(=O)(Nc1cccc(-c2ccc(N3CCCCC3)nn2)c1)c1ccc(Cl)s1,-6,nt,nt,nt
COc1ccccc1N1CCN(C(c2ccccn2)c2nnnn2C2CCCCC2)CC1 (stereo unspecified),1,6,-66*,0%
O=C(NNC(=O)C1COc2ccccc2O1)c1ccccc1O (stereo unspecified),32*,-2,8,0%
Cc1ccccc1C(=O)NCc1ccc2c(c1)CCN2C(=O)c1ccccc1,-6,nt,nt,nt
Cn1c(NCc2cccnc2)nc2cc(-c3ccc(C(=O)N4CCOCC4)cc3)sc2c1=O,-14,nt,-78*,nt
C#Cc1ccc([C@@H]2C=C(C(=O)OCC=C)O[C@H](OCC)[C@H]2CCCO)cc1,12,-2,-26,-1%
Cc1cccc(N2CCN(Cc3ccc(Br)o3)CC2)c1C,-26,-8,-56*,0%
COC(=O)c1c(-c2ccc(Cl)cc2)noc1N1CCN(c2ccc(C(C)=O)cc2)CC1,4,nt,nt,nt
COc1ccc(NC(=O)CSC2=Nc3ccccc3C3=NC(CCC(=O)NCc4ccco4)C(=O)N23)cc1 (stereo unspecified),8,nt,nt,nt
CNc1oc(Cc2ccccc2)nc1S(=O)(=O)c1ccccc1,4,-5,-89*,0%
CC1CCN(CC(=O)N2c3ccccc3CCc3ccccc32)CC1,-6,-16,-64*,1%
O=C(C[n+]1cc(-c2ccc(Cl)cc2)n2c1CCCCC2)c1ccccc1,-30,-5,-63*,0%
Cn1cnc([N+](=O)[O-])c1S(=O)(=O)Oc1ccc(Cl)cc1,-13,0,-89*,nt
O=C(CN1CCN(c2ccccc2F)CC1)N1CCc2ccccc21,-12,-28,-54*,-1%
Cn1c2c(c3ccccc31)CCN(CCCCN1CCN(c3ccccc3)CC1)C2=O,54*,-2,4,nt
CN1CCN(C2Cc3ccccc3Sc3cc(C(F)(F)F)ccc32)CC1 (stereo unspecified),-18,4,-96*,nt
CCCCN(C)CCNC(=O)c1cc2c(=O)n(C)c3ccccc3c2n1C,-25,nt,nt,nt
O=C(Nc1cccc(F)c1)c1oc2ccccc2c1NC(=O)C12CC3CC(CC(C3)C1)C2,1,nt,nt,nt
CCc1cccc(NC(=O)CCc2nc3cccnc3n2Cc2ccc(OC)cc2)c1,5,nt,nt,nt
O=C(NCCN1CCc2ccccc2C1)C1CCN(S(=O)(=O)N2CCCCC2)CC1,-29,-9,-66*,0%
CCOC(=O)C1CCN(Cc2ccc(F)cc2)CC1,-48,2,?,-1%
Cc1ccc2[nH]c3c(c2c1)CCN(C)C3,-20,-7,-60*,0%
FC(F)(F)c1cnc(Sc2nnc(-c3cccs3)n2CC2CCCO2)c(Cl)c1 (stereo unspecified),31*,25,-4,0%

# Screening results (PubChem BioAssay)
